Consider 8 compounds from PubChem BioAssay (Tox21).

Values without a mark were called inactive. Inconclusive results are not listed. Activity calls are given as the source filed them. Unless noted, calls come from the whole dose curve.

Test [1] in a line: Nuclear factor erythroid 2-related factor 2/antioxidant responsive element (Nrf2/ARE) small molecule agonists: qHTS cell viability counter screen in human keratinocytes (AID 1919968; active = well fitted curve in the direction sought with a large enough effect in the repeat runs; an effect the other way counts as inactive or inconclusive; note: nearly all actives have a fitted effect of over 55% in size). In short, it runs like this: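 Stably transfected HaCaT (KeratinoSens), 1,500/well. Test agents in DMSO were applied for 23 h, 37 C/5% CO2. CellTiter-Fluor was incubated 1 h before the fluorescence read.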

A short description of test [2]: Nuclear factor erythroid 2-related factor 2/antioxidant responsive element (Nrf2/ARE) small molecule agonists: luciferase reporter gene qHTS assay in human keratinocytes (AID 1919969). Note: nearly all actives have a fitted effect of over 35% in size. Note: potency is the fitted concentration of half-maximal effect. A general note: In a reporter assay the amount or activity of a reporter protein is the signal.
For test [3], the target named is Gonadotropin-releasing hormone receptor (Homo sapiens) (UniProt P30968). Briefly: Human gonadotropin-releasing hormone receptor (GnRHR) small molecule agonists, calcium flux assay in GnRHR-HEK293 cells (AID 1920063). Note: nearly all actives have a fitted effect of over 35% in size. In short, it runs like this:
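Stable human GnRHR HEK293 line. 18 h plating, then calcium dye for 1 h at 37 C. Agonist-mode compound addition from DMSO stocks; fluorescence monitored 3 min.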
On the technique in general: A change in cytosolic calcium serves as a functional read-out for many receptors and channels.

Test [4] deals with KiSS-1 receptor (Homo sapiens) (UniProt Q969F8). Briefly: Human kisspeptin (KISS1R) small molecule agonists, calcium flux assay in KISS1R-HEK293 cells (AID 1920064; active = well fitted curve in the direction sought with a large enough effect in the repeat runs; an effect the other way counts as inactive or inconclusive). In short, it runs like this: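 After overnight (18 h) culture at 37 C/5% CO2, human KISS1R-HEK293 cells received calcium dye for 1 h, then test compound; emission at 540 nm (excitation 480 nm) was tracked for 3 min.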
KiSS-1 receptor (Homo sapiens), sequence (Q969F8 whole entry, looked up): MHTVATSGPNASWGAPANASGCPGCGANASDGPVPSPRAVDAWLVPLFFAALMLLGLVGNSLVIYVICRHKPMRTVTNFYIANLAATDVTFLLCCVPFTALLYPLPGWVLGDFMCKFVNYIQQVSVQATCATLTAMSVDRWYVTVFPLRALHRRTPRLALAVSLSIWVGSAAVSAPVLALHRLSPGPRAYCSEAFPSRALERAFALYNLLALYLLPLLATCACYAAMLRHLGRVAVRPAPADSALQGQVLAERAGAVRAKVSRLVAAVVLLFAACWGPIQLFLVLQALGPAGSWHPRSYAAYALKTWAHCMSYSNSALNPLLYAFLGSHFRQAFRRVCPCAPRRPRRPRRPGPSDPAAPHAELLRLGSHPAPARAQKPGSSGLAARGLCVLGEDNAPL

Test [5] can be described thus: G protein-coupled receptor (GPCR) small molecule agonists, calcium flux assay: HEK293 wild type cell line counter screen (AID 1920065). In short, it runs like this: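 Following 18 h incubation at 37 C/5% CO2, plates got calcium dye for 1 h; compounds, ATP or DMSO were then pinned in and fluorescence followed kinetically (480/540 nm).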
Test [6] can be described thus: p53 small molecule agonists, cell-based qHTS assay with human liver microsomes: qHTS cell viability counter screen (AID 1963579). Note: nearly all actives have a fitted effect of over 45% in size. In short, it runs like this:
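Metabolic activation used human liver microsomes and NADPH, both 0.5 mg/mL final, over 16 hours at 37 C on p53RE-bla cells (4,000/well). Cytotoxicity measured by CellTiter-Glo luminescence, 30 min at room temperature.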

Test [7] is described as follows: p53 small molecule agonists, cell-based qHTS assay with rat liver microsomes: qHTS cell viability counter screen (AID 1963580). Note: nearly all actives have a fitted effect of over 45% in size. In short, it runs like this: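 After the beta-lactamase ratio was read, CellTiter-Glo was added to the same wells and luminescence measured at 30 min; cells had been treated 16 h at 37 C with compounds, rat liver microsomes and NADPH (0.5 mg/mL final each).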
On the technique in general: Quantitative high-throughput screening tests each substance at several concentrations.

Test [8] in a line: p53 small molecule agonists, cell-based qHTS assay: qHTS cell viability counter screen (AID 1963581). Note: nearly all actives have a fitted effect of over 45% in size. In short, it runs like this: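 qHTS counter screen: 16 h compound exposure at 37 C of p53RE-bla HCT-116 cells (4,000 per well, seeded 5 h prior), cell viability by ATP luminescence.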
Test [9] has as its target 5-hydroxytryptamine receptor 2A (Homo sapiens) (UniProt P28223). Briefly: 5-hydroxytryptamine receptor 2A (HTR2A) small molecule antagonists, cell-based qHTS assay (AID 1963586). Note: nearly all actives have a fitted effect of over 45% in size. In short, it runs like this:
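CHO cells stably expressing human HTR2A were plated for 18 h at 37 C, then loaded with calcium dye for 1 h. Compounds were preincubated 5 min at room temperature before DOI (4 nM solution) was added. Kinetic fluorescence was read for 3 min.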

Test [10] has the same target. The test can be described thus: 5-hydroxytryptamine receptor 2A (HTR2A) small molecule agonists, cell-based qHTS assay (AID 1963587). Note: nearly all actives have a fitted effect of over 30% in size. In short, it runs like this:
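CHO cells stably expressing human HTR2A, plated 18 h, loaded with calcium dye 1 h at 37 C. Agonist mode: compounds added and intracellular calcium fluorescence recorded kinetically for 2 min at 1 sec intervals.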

For test [11], the target named is Muscarinic acetylcholine receptor M1 (Homo sapiens) (UniProt P11229). Briefly: Cholinergic receptor muscarinic 1 (CHRM1) small molecule antagonists, cell-based qHTS assay (AID 1963588). Note: nearly all actives have a fitted effect of over 40% in size. In short, it runs like this: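 Compounds were tested at 15 concentrations in three independent runs. Dye-loaded CHRM1-CHO cells were exposed 5 min at room temperature before stimulation by acetylcholine added at 50nM. Intracellular calcium was read kinetically on FDSS for 3 min.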
Muscarinic acetylcholine receptor M1 (Homo sapiens), sequence (P11229 whole entry, looked up): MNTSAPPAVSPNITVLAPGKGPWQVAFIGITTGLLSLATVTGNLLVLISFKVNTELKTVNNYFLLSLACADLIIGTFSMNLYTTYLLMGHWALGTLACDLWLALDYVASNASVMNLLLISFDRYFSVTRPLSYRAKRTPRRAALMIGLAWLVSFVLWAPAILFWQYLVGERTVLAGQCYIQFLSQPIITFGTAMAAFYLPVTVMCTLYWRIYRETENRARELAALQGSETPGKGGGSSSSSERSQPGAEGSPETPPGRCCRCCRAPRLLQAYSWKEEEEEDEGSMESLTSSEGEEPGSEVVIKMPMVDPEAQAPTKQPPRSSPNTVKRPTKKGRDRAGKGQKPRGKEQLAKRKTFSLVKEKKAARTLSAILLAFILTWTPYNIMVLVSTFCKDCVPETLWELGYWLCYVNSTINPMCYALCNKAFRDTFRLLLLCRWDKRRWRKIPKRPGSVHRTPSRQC

The target is the same in test [12]. Briefly: Cholinergic receptor muscarinic 1 (CHRM1) small molecule agonists, cell-based qHTS assay (AID 1963589). Note: nearly all actives have a fitted effect of over 35% in size. In short, it runs like this:
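Kinetic fluorescence (1 s intervals) of calcium-sensitive dye in human M1 CHO cells after compound addition; cells pre-incubated 18 h at 37 C/5% CO2 and dye-loaded 1 h.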

Test [13] in a line: cAMP Responsive Elements (CRE) small molecule antagonists, cell-based qHTS assay (AID 1963591; active = well fitted inhibition curve with a large enough effect in the signal ratio in the repeat runs, not every such curve was filed as active; the % refers to the signal ratio). In short, it runs like this:
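Reporter line CRE-bla HEK 293T in dialyzed-FBS DMEM; cells preincubated 18 h, treated 3 h with compound plus NKH477 (0.25 uM final); LiveBLAzer FRET, 2 h RT.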

The target of test [14] is Beta-2 adrenergic receptor (Homo sapiens) (UniProt P07550). Briefly: Adrenergic beta2 receptor (ADRB2) small molecule antagonists, cell-based qHTS assay (AID 1963592). Note: series mostly up to about 92 µM; nearly all actives have a fitted effect of over 50% in size. In short, it runs like this:
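Assay format: CHO-ADRB2 cells, 18-20hr seeding at 37C/5% CO2, then compound plus 1nM isoproterenol agonist mix for 0.5hr RT. Homogeneous time-resolved fluorescence cAMP detection after 1hr, expressed as 665/615 nm ratio.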

Test [15] shares this target. The test can be described thus: Adrenergic beta2 receptor (ADRB2) small molecule agonists, cell-based qHTS assay (AID 1963593).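 Note: CHO cells stably overexpressing human ADRB2.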 In short, it runs like this: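 CHO cells stably over-expressing ADRB2 were plated overnight at 37C, then dosed with compounds plus a stimulation mix containing 100uM IBMX and 25uM Ro-20-1724 for 0.5hr at room temperature. cAMP was measured by HTRF competition, 1hr.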

For test [16], the target named is D(2) dopamine receptor (Homo sapiens) (UniProt P14416). The test can be described thus: Dopamine D2 receptor (DRD2) small molecule agonists, cell-based qHTS assay (AID 1963594). Note: nearly all actives have a fitted effect of over 35% in size. In short, it runs like this: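 HEK293 cells stably expressing human DRD2, pre-treated with PDE inhibitor Ro20-1724 (0.1 mM final) and compound 10 min at room temperature, then stimulated with NKH477 (200nM […]) for 30 min. cAMP read by HTRF (665/620 nm).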
D(2) dopamine receptor (Homo sapiens), sequence (P14416 whole entry, looked up): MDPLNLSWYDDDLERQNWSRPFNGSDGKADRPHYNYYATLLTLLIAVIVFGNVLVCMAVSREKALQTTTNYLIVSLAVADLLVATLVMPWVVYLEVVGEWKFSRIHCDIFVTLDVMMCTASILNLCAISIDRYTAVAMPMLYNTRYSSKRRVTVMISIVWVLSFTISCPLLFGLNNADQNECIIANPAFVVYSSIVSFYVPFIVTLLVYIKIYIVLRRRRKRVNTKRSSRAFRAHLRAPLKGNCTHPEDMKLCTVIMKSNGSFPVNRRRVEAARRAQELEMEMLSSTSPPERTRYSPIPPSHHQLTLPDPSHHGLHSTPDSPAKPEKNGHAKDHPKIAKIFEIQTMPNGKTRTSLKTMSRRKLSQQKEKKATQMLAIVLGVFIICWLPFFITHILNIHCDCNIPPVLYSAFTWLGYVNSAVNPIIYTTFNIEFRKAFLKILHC

For test [17] the target is unchanged. Briefly: Dopamine D2 receptor (DRD2) small molecule antagonists, cell-based qHTS assay (AID 1963595; active = well fitted inhibition curve with a large enough effect in the signal ratio in the repeat runs, with a control signal flat; the % refers to the signal ratio). In short, it runs like this:
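Antagonism was scored as restored cAMP in HEK293-DRD2 cells. These cells were stimulated with 200 nM NKH477 and 12 nM quinpirole for 30 min at room temperature, in the presence of 0.1 mM Ro20-1724.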

A short description of test [18]: cAMP Responsive Elements (CRE) small molecule agonists, cell-based qHTS assay (AID 1963590). In short, it runs like this: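 Test agents in DMSO were incubated 3 h at 37 C/5% CO2 with CRE-bla HEK 293T cells seeded 18 h earlier; LiveBLAzer B/G FRET substrate was added and read after 2 h at room temperature.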

Beta-2 adrenergic receptor (Homo sapiens), sequence (P07550 whole entry, looked up): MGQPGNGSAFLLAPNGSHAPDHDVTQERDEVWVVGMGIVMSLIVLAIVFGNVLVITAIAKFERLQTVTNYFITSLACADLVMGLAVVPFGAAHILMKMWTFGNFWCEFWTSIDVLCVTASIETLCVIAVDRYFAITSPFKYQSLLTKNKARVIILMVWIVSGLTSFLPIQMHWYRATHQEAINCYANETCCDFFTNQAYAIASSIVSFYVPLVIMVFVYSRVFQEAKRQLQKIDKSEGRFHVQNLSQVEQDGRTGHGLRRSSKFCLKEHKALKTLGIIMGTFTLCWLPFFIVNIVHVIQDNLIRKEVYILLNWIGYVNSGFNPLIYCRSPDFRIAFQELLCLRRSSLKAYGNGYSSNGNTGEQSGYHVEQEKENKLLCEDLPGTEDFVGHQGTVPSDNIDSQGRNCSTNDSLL
5-hydroxytryptamine receptor 2A (Homo sapiens), sequence (P28223 whole entry, looked up): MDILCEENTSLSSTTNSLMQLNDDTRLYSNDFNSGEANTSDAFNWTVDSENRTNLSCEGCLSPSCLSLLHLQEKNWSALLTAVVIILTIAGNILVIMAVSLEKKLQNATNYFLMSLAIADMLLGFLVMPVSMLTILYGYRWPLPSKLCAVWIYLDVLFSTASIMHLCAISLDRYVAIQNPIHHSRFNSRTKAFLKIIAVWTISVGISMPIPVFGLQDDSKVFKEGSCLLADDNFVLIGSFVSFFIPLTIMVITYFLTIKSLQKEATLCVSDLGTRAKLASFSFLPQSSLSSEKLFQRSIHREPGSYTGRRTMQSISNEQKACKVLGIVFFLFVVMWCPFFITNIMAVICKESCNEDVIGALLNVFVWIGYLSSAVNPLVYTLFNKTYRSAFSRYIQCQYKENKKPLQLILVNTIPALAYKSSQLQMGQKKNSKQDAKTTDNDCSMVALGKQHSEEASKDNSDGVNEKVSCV
Gonadotropin-releasing hormone receptor (Homo sapiens), sequence (P30968 whole entry, looked up): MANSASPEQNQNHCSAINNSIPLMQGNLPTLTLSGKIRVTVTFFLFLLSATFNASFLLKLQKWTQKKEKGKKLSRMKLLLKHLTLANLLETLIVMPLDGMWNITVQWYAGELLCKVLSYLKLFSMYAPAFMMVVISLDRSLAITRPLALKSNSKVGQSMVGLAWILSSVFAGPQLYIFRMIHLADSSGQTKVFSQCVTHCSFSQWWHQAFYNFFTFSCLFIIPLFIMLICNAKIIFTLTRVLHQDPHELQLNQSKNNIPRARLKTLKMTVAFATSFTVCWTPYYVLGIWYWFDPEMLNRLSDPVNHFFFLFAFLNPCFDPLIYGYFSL

As to `CCCCCCCC/C=C\CCCCCCCC(=O)OC(CO)CO`, the Potency entry in test [1], in test [3], in test [4], in test [5], in [6] and in test [7] was “inactive” in each case. Moreover, the Potency entry in test [8], in test [9], in test [10], in test [11], in test [12] and in test [13] was “inactive” in each case. Also, the Potency entry in test [14], in test [15] and in test [16] was “inactive” throughout. In test [2], the Potency is 34.4 µM (active).

`CCNCCO`: the Potency result in [1], in test [2], in test [3], in test [4], in test [5] and in [6] was “inactive” in each case. Also, the Potency result in test [7], in test [8], in [9], in test [10], in test [11] and in test [12] was “inactive” each time. For the same compound, the Potency result in [13], in test [14], in [15], in [16] and in test [17] was “inactive” each time.

`CCCCCCCCCCCCCBr`: the Potency result in test [1], in test [2], in test [3], in test [4], in test [5] and in [6] was “inactive” throughout. Further, the Potency entry in test [7], in test [8], in test [9], in test [10], in [11] and in test [18] was “inactive” each time. The Potency result in test [13], in test [14], in test [15] and in test [17] was “inactive” throughout.

On to `CN(C)c1ccncc1`, for which the Potency entry in test [1], in test [2], in test [3], in test [4], in test [5] and in test [6] was “inactive” each time. The Potency entry in test [7], in [8], in test [9], in test [10], in test [12] and in test [18] was “inactive” throughout. Moreover, the Potency entry in test [13], in test [14] and in [17] was “inactive” throughout.

On to `COc1cc(S(=O)(=O)Nc2ccccc2)c(OC)cc1N`, for which the Potency result in test [1], in test [2], in test [3], in test [4], in test [5] and in test [6] was “inactive” throughout. Also, the Potency result in [7], in test [8], in test [9], in test [10], in test [12] and in test [18] was “inactive” throughout. Also, the Potency entry in [13], in [14], in test [16] and in [17] was “inactive” each time.

In the case of `Cn1cnc2c(=O)[nH]c(N)nc21`, the Potency result in test [1], in test [2], in [3], in test [4], in [5] and in test [6] was “inactive” in each case. The Potency entry in test [7], in test [8], in test [9], in [10], in test [12] and in test [18] was “inactive” in each case. Also, the Potency entry in [13], in test [14], in test [16] and in [17] was “inactive” in each case.

In the case of `BrCc1cccc(Oc2ccccc2)c1`, the Potency result in test [1], in test [2], in test [3], in [4], in test [5] and in [6] was “inactive” throughout. Also, the Potency entry in test [7], in test [8], in test [9], in test [10], in [12] and in test [18] was “inactive” in each case. Moreover, the Potency entry in [13], in test [14], in test [16] and in [17] was “inactive” in each case.

`O=C1c2cccc3c2[C@H](CCC3)CN1[C@@H]1CN2CCC1CC2`: the Potency entry in [1], in test [2], in test [3], in test [4], in test [5] and in [6] was “inactive” in each case. Besides, the Potency result in test [7], in test [8], in [9], in test [10], in test [12] and in test [18] was “inactive” throughout. The Potency result in test [13], in [14] and in test [17] was “inactive” each time.
